The source of these data is ChEMBL document CHEMBL3988442, “University of Dundee, Small-Polar-MMV Screening Library” (2021).

What all share (design): scale not given: direction of the effect not stated beside the values
Test [1] concerns the target Protein translocase subunit SecA (Escherichia coli (strain K12)) (UniProt P10408). The experiment in a line: Assay to Identify E. coli SecA ATPase Inhibitors. It counts as functional. To be noted: 30 µM.
In test [2] the target is T1, Ubiquitin-activating enzyme e1, putative (Leishmania donovani (strain BPK282A1)) (UniProt E9BSI1).
T1 sequence (whole entry): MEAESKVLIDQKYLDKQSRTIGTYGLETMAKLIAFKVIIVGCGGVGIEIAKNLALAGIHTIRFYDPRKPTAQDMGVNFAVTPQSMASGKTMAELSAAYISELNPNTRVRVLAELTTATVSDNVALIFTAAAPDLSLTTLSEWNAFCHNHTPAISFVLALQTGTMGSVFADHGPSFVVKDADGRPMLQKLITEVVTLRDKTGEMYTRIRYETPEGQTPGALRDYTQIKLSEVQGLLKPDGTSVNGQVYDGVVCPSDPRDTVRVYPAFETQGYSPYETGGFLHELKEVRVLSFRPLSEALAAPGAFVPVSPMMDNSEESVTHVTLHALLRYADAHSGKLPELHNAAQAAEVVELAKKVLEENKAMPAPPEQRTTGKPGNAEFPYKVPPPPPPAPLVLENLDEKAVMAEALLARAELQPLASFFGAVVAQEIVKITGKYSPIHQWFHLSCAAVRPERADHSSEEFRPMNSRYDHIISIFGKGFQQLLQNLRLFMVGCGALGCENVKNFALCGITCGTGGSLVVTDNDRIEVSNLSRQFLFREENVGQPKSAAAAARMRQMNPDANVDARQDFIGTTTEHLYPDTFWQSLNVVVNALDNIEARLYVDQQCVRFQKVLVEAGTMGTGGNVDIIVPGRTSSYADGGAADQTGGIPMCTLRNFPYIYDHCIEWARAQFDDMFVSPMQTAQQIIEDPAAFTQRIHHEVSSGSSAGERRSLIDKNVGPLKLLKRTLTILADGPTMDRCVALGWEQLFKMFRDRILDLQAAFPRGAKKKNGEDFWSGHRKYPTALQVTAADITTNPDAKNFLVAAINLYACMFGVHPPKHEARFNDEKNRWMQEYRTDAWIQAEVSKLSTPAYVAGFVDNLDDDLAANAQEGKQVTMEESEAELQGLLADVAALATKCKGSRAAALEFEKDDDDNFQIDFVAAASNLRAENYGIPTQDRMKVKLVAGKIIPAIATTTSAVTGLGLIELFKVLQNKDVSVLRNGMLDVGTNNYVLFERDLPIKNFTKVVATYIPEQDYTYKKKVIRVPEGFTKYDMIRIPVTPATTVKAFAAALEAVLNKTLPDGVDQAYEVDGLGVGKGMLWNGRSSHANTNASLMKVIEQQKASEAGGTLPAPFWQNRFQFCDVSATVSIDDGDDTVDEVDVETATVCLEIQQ
The experiment in a line: Leishmania donovani Ubiquitin Activating Enzyme (LdE1). To be noted: 30 µM. It counts as functional.

Test [3] has as its target Sialic acid-binding Ig-like lectin 9 (Homo sapiens) (UniProt Q9Y336). The experiment in a line: Hs-Siglec9 ALPHAscreen SOP 20170721. To be noted: 10 µM. On the technique in general: Bead proximity is the source of the signal in Alpha formats.
For another test, the system named is Trypanosoma cruzi. The experiment in a line: Trypanosoma cruzi phosphomannomutase and mannose-1-phosphate guanylyltransferase assay. To be noted: 10 µM. It counts as functional.
Test [4] deals with T2, Arginase-2, mitochondrial (Homo sapiens) (UniProt P78540).
T2 sequence (whole entry): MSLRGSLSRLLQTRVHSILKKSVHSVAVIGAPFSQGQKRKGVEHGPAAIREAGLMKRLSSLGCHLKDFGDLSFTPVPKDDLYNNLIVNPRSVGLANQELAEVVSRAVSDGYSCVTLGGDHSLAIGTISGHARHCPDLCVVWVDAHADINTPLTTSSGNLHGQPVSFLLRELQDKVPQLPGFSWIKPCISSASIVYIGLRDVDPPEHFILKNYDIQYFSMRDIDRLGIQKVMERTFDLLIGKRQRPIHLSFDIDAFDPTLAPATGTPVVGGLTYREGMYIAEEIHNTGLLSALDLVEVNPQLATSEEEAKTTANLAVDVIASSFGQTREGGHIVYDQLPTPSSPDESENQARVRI
The experiment in a line: in vitro enzyme assay to detect the production of urea directly proportional to the activity of Arginase II. Note: in the data most compounds retested in dose-response had high values. Type of test: functional. To be noted: 33.3 µM.

The target in test [5] is T3, Proteasome subunit beta (Trypanosoma cruzi) (UniProt O96673).
T3 sequence (whole entry): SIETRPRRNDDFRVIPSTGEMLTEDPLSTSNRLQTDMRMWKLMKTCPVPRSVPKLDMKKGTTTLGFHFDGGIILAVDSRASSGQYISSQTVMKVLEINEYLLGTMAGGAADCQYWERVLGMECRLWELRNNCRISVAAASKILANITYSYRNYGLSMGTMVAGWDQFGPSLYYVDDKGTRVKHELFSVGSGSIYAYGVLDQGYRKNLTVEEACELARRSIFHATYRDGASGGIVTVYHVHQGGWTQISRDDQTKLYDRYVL
The experiment in a line: Trypanosoma cruzi proteasome chymotrypsin-like activity (TcProtChymo) assay. Note: in the data most compounds retested in dose-response had high values. To be noted: 9.37 µM. Type of test: functional.

The species named for the next test is Homo sapiens. The experiment in a line: To identify inhibition of the IFN signalling (Jak-Stat) pathway via expression of an eGFP reporter gene under the control of an IFN-stimulated response element (ISRE) containing MxA promoter. Type of test: functional. To be noted: 30 µM. For orientation: In a reporter assay the amount or activity of a reporter protein is the signal.

The target of test [6] is T4, Tyrosyl-tRNA synthetase, putative (Trypanosoma cruzi (strain CL Brener)) (UniProt Q4DSP6).
T4 sequence (whole entry): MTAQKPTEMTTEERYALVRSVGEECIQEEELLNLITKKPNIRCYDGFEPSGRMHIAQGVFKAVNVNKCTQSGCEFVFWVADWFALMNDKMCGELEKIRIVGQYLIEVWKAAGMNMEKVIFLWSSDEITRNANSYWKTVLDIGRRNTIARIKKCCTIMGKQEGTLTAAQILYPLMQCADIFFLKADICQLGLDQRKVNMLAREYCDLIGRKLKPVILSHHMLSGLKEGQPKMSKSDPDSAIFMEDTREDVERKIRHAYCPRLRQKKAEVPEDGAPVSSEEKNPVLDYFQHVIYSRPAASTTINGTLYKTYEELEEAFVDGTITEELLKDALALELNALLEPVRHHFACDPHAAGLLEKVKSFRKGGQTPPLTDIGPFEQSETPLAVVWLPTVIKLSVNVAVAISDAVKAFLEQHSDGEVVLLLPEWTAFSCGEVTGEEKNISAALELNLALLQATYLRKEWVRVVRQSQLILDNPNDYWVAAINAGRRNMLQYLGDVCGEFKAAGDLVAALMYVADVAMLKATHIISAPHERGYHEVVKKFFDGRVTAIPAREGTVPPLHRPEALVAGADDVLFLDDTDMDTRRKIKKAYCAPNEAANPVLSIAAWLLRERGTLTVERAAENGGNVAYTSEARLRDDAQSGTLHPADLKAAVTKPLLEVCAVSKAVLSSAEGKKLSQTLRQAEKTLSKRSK
The experiment in a line: Trypanosoma cruzi tyrosyl tRNA synthetase (TcYRS) _High Tyrosine SOP. Note: in the data most compounds retested in dose-response had high values. Type of test: functional. To be noted: 30 µM.

The target of test [7] is T4, Tyrosyl-tRNA synthetase, putative (Trypanosoma cruzi (strain CL Brener)). The experiment in a line: Trypanosoma cruzi tyrosyl tRNA synthetase (TcYRS) SOP. To be noted: 30 µM. It counts as functional.
In test [8] the target is Chromo domain-containing protein 1 (Saccharomyces cerevisiae (strain ATCC 204508 / S288c) (Baker's yeast)) (UniProt P32657). The experiment in a line: ScCHD-1 Enzyme Inhibition Assay. Note: in the data most compounds retested in dose-response had high values. To be noted: 30 µM. Type of test: functional.

For some of these results: Entries with a potency or affinity are not part of this list.

Sialic acid-binding Ig-like lectin 9 (Homo sapiens), sequence (Q9Y336 whole entry): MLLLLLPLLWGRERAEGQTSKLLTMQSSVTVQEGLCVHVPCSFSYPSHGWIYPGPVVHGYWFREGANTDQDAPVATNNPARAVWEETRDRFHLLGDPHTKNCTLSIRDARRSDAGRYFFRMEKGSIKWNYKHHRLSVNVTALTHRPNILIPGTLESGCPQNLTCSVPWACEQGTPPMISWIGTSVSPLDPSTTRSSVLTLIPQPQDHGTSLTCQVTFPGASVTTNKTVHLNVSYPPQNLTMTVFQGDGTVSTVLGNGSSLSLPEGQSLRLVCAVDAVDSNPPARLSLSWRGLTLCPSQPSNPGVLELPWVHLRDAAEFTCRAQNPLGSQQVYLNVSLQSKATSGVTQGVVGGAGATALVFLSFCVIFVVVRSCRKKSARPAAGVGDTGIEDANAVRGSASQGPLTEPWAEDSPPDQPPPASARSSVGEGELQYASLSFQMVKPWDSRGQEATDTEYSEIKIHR
Chromo domain-containing protein 1 (Saccharomyces cerevisiae (strain ATCC 204508 / S288c) (Baker's yeast)), sequence (P32657 whole entry, the tested form may be a part): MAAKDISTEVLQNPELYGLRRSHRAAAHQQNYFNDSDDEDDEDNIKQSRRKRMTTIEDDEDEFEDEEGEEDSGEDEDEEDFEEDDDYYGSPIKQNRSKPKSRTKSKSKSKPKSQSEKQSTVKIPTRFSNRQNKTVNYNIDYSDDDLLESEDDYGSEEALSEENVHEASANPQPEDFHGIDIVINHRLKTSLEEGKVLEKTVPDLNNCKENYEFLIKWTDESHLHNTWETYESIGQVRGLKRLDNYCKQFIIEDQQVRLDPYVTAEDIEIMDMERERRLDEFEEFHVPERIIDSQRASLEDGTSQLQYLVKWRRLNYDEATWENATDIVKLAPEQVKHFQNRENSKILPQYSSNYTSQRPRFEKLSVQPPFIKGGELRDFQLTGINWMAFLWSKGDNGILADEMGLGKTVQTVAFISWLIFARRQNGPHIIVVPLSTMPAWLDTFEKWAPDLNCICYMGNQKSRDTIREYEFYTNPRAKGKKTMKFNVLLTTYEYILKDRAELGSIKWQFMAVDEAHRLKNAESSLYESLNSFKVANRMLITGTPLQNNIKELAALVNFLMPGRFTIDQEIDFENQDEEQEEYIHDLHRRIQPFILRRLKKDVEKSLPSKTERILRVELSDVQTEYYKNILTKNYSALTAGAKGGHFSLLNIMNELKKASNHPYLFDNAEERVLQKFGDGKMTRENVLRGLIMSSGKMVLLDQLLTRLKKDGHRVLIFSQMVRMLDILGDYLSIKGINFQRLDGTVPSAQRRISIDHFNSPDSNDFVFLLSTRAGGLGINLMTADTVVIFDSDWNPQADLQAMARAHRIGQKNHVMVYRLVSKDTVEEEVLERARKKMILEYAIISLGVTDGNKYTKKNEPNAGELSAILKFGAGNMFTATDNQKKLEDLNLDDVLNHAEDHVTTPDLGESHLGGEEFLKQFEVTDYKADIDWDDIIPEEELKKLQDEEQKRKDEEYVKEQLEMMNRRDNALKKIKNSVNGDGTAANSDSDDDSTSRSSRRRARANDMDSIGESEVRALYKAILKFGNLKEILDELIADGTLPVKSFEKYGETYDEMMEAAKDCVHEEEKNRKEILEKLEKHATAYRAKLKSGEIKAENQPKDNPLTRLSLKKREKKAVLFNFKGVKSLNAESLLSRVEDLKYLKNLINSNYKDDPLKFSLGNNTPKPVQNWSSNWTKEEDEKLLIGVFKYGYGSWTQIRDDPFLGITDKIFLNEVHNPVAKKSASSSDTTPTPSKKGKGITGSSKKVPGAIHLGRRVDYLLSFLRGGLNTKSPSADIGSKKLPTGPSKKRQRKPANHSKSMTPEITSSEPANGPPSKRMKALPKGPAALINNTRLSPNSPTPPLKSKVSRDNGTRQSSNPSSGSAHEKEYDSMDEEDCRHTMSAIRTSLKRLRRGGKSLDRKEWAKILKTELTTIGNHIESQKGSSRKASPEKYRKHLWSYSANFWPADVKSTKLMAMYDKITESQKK
Protein translocase subunit SecA (Escherichia coli (strain K12)), sequence (P10408 whole entry): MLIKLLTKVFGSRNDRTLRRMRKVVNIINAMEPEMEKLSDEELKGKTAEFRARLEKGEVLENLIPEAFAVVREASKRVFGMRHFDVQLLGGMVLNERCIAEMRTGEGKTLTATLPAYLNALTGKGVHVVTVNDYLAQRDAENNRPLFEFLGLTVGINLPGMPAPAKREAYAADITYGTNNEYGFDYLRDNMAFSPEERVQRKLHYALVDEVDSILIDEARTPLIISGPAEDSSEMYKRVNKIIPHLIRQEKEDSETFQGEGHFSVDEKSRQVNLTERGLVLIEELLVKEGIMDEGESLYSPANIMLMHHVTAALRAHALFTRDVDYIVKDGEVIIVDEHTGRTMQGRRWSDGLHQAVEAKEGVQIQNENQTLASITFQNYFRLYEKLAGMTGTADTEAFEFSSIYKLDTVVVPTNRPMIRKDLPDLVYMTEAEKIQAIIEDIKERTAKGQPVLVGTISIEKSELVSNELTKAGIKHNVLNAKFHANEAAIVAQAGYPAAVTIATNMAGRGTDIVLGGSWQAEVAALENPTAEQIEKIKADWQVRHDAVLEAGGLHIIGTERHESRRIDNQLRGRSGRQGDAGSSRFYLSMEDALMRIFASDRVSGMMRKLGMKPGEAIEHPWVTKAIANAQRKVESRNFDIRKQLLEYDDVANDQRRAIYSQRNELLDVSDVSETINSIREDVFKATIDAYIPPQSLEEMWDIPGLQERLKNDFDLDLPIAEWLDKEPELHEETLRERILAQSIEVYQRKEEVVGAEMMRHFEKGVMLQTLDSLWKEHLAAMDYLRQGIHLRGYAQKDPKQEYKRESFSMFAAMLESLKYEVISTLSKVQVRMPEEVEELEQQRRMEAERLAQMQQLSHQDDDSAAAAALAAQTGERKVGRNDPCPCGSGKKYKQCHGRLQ

Consider `N#Cc1ccccc1OCCN1CCn2c(nnc2C2CC2)C1`, for which the Percent Effect in [1] is 1.03%; in [2], 2.67%; in test [3] it was -0.123%; in the test with Trypanosoma cruzi, -0.602%; in test [4], -0.444%; in test [5], 5.85%. Moreover, the Percent Effect in the test listed under Homo sapiens is -1.08%; in [6], 2.63%; in test [7], 2.56%; in [8] it was -0.472%.
As to `CCN1CCN(c2ccc(CNC(=O)c3ccc(Cl)o3)cn2)CC1`, the Percent Effect in test [1] was -0.96%; in [2], 21.3%; in [3], -3.96%; with Trypanosoma cruzi, 2.41%; in test [4], 6.21%; in test [5], 18.4%. Also, the Percent Effect was 0.841% in the test listed under Homo sapiens, 7.89% in test [6], 15.4% in test [7] and -10.4% in test [8].
As to `C[C@H]1CN(Cc2cnn(C)c2)C[C@@]12CCN(Cc1cccnc1)C2=O`, the Percent Effect in [1] was -2.17%; in test [2], 11.7%; in test [3] it was 0.906%; in the test on Trypanosoma cruzi it was -5.07%; in test [4], 4.57%; in [5] it was 4.21%. Besides, the Percent Effect in the test filed under Homo sapiens was 23.4%; in test [6], 6.76%; in [7], 2.5%; in test [8] it was -3.65%.
Take `Cc1noc(C)c1C(=O)N1CC[C@H]2C[C@@H](c3nccs3)O[C@@H]2C1`: the Percent Effect in [1] was -6%; in test [2] it was 6.49%; in test [3], 1.62%; in the test on Trypanosoma cruzi, 5.55%; in [4] it was -10.5%; in test [5], 14.2%. Besides, the Percent Effect in the test listed under Homo sapiens is -13.4%; in test [6] it was 7.89%; in test [7] it was 12.8%; in test [8] it was -3.15%.
In the case of `CC(C)(C)c1n[nH]c(C2CN(C(=O)CCC3CC3)CCO2)n1` (stereo not given), the Percent Effect was -3.72% in test [1]; 5.13% in test [2]; -3.95% in test [3]; 9.86% in the test with Trypanosoma cruzi; -1.23% in test [4]; 5.38% in [5]. The Percent Effect in the test filed under Homo sapiens is -22.9%; in test [6] it was 3.35%; in [7] it was 13.2%; in test [8], -2.58%.
As to `CC(Cn1cccn1)NC(=O)NCc1cccs1` (stereo not given), the Percent Effect in test [1] is -2.75%; in [2], -66.7%; in test [3], 2.38%; in the test on Trypanosoma cruzi, -4.82%; in test [4], 0.887%; in test [5], 13%. For the same molecule, the Percent Effect is 10.9% in the test listed under Homo sapiens, 3.68% in [6], 7.69% in test [7] and -11.3% in test [8].
Turning to `c1cn2c(n1)CN(CC1CC1)CC(CN1CCOCC1)C2` (stereo not given), the Percent Effect in [1] is -6.5%; in [2], 9.09%; in test [3], 6.06%; in the test on Trypanosoma cruzi it was -2.24%; in test [4] it was -2.43%; in [5], 11%. The Percent Effect was -10.6% in the test listed under Homo sapiens, 17.4% in test [6], 12.8% in [7] and 0.532% in [8].
Take `CC1CN(c2ccc(CNC(=O)c3ccn(C)c(=O)c3)cn2)CCO1` (stereo not given): the Percent Effect in [1] is -4.46%; in test [2], 16%; in test [3] it was 0.777%; in the test with Trypanosoma cruzi, 1.61%; in test [4] it was 5.32%; in test [5] it was 7.72%. In addition, the Percent Effect in the test listed under Homo sapiens is 6.29%; in test [6] it was 3.68%; in test [7], 15.4%; in [8] it was -8.09%.
As for `CC(O)CN1CCC(CNCc2ccccc2OC(F)(F)F)CC1` (stereo not given), the Percent Effect in test [1] is -4.07%; in [2], 10.3%; in test [3], -7.91%; in the test on Trypanosoma cruzi, 7.98%; in test [4] it was -1.64%; in [5], 9.81%. Also, the Percent Effect in the test filed under Homo sapiens was 2.5%; in [6], 0.478%; in [7], 10.8%; in test [8] it was -0.0569%.
Take `Cc1cc(C(=O)O)cc(S(=O)(=O)Nc2ccc3c(c2)OCO3)c1C`: the Percent Effect was -0.174% in [1]; 2.56% in [2]; -9.72% in test [3]; 2.91% in the test on Trypanosoma cruzi; 3.69% in [4]; 19.7% in test [5]. The Percent Effect in the test listed under Homo sapiens is -15.4%; in test [6], -4.31%; in [7], 10.8%; in [8], -3.33%.
Consider `O=S(=O)(NCCN1CCCCC1Cn1cncn1)c1ccccc1` (stereo not given), for which the Percent Effect is -1.12% in test [1]; 0% in [2]; 6.15% in test [3]; 1.68% in the test on Trypanosoma cruzi; 7.99% in test [4]; -5.61% in test [5]. For the same molecule, the Percent Effect in the test filed under Homo sapiens was -18.3%; in [6], 1.96%; in test [7], 9.41%; in test [8] it was -1.75%.
For `CN(C)c1cc(C(=O)N2CCN(c3cnccn3)CC2)ccn1`, the Percent Effect is -1.53% in test [1]; 10.3% in test [2]; 0.94% in test [3]; 3.1% with Trypanosoma cruzi; 2.46% in test [4]; 3.16% in test [5]. Besides, the Percent Effect was 3.38% in the test filed under Homo sapiens, 5.26% in test [6], 10.8% in test [7] and -7.53% in test [8].
On to `Cc1cc(C)n(CC2CCCN2CCc2ccncc2)n1` (stereo not given), for which the Percent Effect in test [1] was -5.42%; in test [2] it was 7.69%; in test [3], -18.5%; in the test with Trypanosoma cruzi it was 12.5%; in test [4], -2.87%; in [5], 17.1%. In addition, the Percent Effect in the test filed under Homo sapiens is 5.12%; in test [6] it was 3.35%; in test [7] it was 20.5%; in test [8], -3.37%.
